Reference: PubChem BioAssay (NCI)
Compounds without any hit were thinned out: in the full panel of roughly 79,000, 15% have a hit. No stated cut-off is given here; in the data, active means growth inhibition above about 70%; inactive means the rest.

What was measured:
[1] = NCI Yeast Anticancer Drug Screen. Data for the rad50 strain (AID 155);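 further: 0% = growth of vehicle-only cultures of the same strain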; conditions: S. cerevisiae rad50 strain growth inhibition; at 50.0 µM; stronger effect = higher value
In short: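 Vehicle-treated cultures provide the reference for the growth inhibition reported for compound-exposed, repair-deficient yeast.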

[2] = NCI Yeast Anticancer Drug Screen. Data for the mec2-1 strain (AID 157); conditions: S. cerevisiae mec2-1 strain, at 50.0 µM, stronger effect = higher value
In short: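 Strain: mec2-1 (DNA repair/cell cycle alteration). Compound exposure, then growth measured; inhibition expressed relative to vehicle.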

[3] = NCI Yeast Anticancer Drug Screen. Data for the sgs1 mgt1 strain (AID 161);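 further: 0% = growth of cultures given vehicle only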; conditions: S. cerevisiae sgs1 mgt1 strain, at 50.0 µM, stronger effect = higher value
In short: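 Test agents were incubated with a DNA-repair-mutant yeast strain. Growth was then read and compared against vehicle-treated controls.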

[4] = NCI Yeast Anticancer Drug Screen. Data for the cln2 rad14 strain (AID 165);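 further: 0% = growth equal to vehicle treated cultures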; conditions: S. cerevisiae cln2 rad14 strain, at 50.0 µM, stronger effect = higher value
In short: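 Compounds are applied to the cln2 rad14 yeast strain, and growth is then compared with that of vehicle-treated cultures to give inhibition.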

[5] = NCI Yeast Anticancer Drug Screen. Data for the bub3 strain (AID 167); conditions: S. cerevisiae bub3 mutant strain, at 50.0 µM, stronger effect = higher value
In short: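 Mutant yeast screening strain plus compound; vehicle-treated cultures serve as the 0% inhibition reference.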

[6] = NCI Yeast Anticancer Drug Screen. Data for the mlh1 rad18 strain (AID 175); conditions: S. cerevisiae mlh1 rad18 strain growth inhibition; at 50.0 µM; stronger effect = higher value
In short: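 Read-out is yeast growth inhibition, calculated against vehicle-only controls. The compound was applied to a strain engineered with DNA damage repair alterations.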

Measured: growth inhibition

COc1cc2c(cc1OC)C1CCN3CCCC3N1CC2 (stereo unspecified)
inactive: [1] -7.8% | [2] 7.6% | [3] 0.1% | [4] -14.9% | [5] 2.2% | [6] 3.3%

S=C1NC=CC(S)N1 (stereo unspecified)
inactive: [1] -3.3% | [2] 5.95% | [3] 6.6% | [4] 10.3% | [5] 11.2% | [6] -1.35%

O=C(O)C(Cc1c[nH]c2ccccc12)N1C(=O)c2ccccc2C1=O (stereo unspecified)
inactive: [1] 18.5% | [2] 26.6% | [3] -8.15% | [4] -12.3% | [5] -2.5% | [6] 28.6%

CON(C)S(=O)c1ccc([N+](=O)[O-])cc1 (stereo unspecified)
inactive: [1] 29.8% | [2] 19.1% | [3] 5.45% | [4] -15.6% | [5] -6.05% | [6] 22.1%

Cc1c(O)c2ccc3ccccc3c2oc1=O
inactive: [1] 5.4% | [2] 5.75% | [3] -7.05% | [4] -37.4% | [5] -47.4% | [6] -6.4%

CCn1c2ccccc2c2ccc(N=Nc3ccccc3)cc21
inactive: [1] 36.8% | [2] 12.6% | [3] 19.2% | [4] -1.75% | [5] 22.8% | [6] 17.8%

CCCCN(CCCC)CCC(O)c1ccc(OC)c2ccccc12 (stereo unspecified)
inactive: [1] 44.6% | [2] 4.55% | [3] 56.2% | [4] 57.4% | [5] 16.4% | [6] 49.7%

COC(=O)C1(Br)c2ccccc2-c2ccccc21
inactive: [1] -3.15% | [2] 17.7% | [3] 0.45% | [4] -22.4% | [5] 8.5% | [6] -9.3%

O=C(Sc1ccccn1)c1ccccc1
inactive: [1] 4.15% | [2] -14.3% | [3] -18.4% | [4] -8.05% | [5] -21.6% | [6] -37.1%

CC/C(C)=N/NS(C)(=O)=O
inactive: [1] 12.8% | [2] -7.55% | [3] -0.35% | [4] 2.25% | [5] -44.8% | [6] -10.9%

CC1C(=O)OCC2=CCN3CCC(OC(=O)C(C)C1(C)O)C23 (stereo unspecified)
inactive: [1] 2.25% | [2] -15.8% | [3] -3.45% | [4] 8.05% | [5] 0.9% | [6] -32.5%

COc1ccc(CCNC(=S)/N=C\C2=C(O)c3ccccc3C2=O)cc1OC
inactive: [1] -26.1% | [2] -51.9% | [3] -17.5% | [4] 4.65% | [5] -5.05% | [6] -19.3%

Cc1ccc2ccc(-c3cc4ccccc4s3)nc2c1
inactive: [1] -12.2% | [2] -9.75% | [3] -1.5% | [4] -81.8% | [5] -9.5% | [6] -6.1%

C=C1C(=O)C[C@@H]2CC(C)(C)C[C@]12CC(=O)O
inactive: [1] -11.1% | [2] -41.5% | [3] -1.65% | [4] -7.05% | [5] -9.15% | [6] -17.1%

COc1cc2c3c(c1)[nH]c(=S)n3C(=O)C(c1ccccc1)S2 (stereo unspecified)
inactive: [1] -32.5% | [2] 5.8% | [3] -3.5% | [4] 40.6% | [5] 10.1% | [6] -27.8%

C[Si](C)(C)N1CCCC1
inactive: [1] -22.1% | [2] -26.9% | [3] -16.8% | [4] 12.4% | [5] 3.5% | [6] -6.85%

C=C1CC[C@H]2C(C)=CC[C@@H]3[C@H](OC(=O)[C@H]3CN(C)C)[C@@H]12
inactive: [1] 8.05% | [2] -4.45% | [3] 1.5% | [4] 32.7% | [5] 26.4% | [6] 16.2%

O=C1c2ccccc2S(=O)(=O)c2cc(-c3nn[nH]n3)ccc21
inactive: [1] -2.6% | [2] -29.8% | [3] -22.8% | [4] 0.6% | [5] -13.7% | [6] -48%

CNc1ncnc2c(C3OC(CO)C(O)C3O)[nH]nc12 (stereo unspecified)
inactive: [1] 16% | [2] 10.8% | [3] 6.6% | [4] 20.8% | [5] -0.8% | [6] 13.4%

Nn1c(SSSSc2nnc(-c3ccccc3)n2N)nnc1-c1ccccc1
inactive: [1] -12.8% | [2] 3.85% | [3] -27.2% | [4] -19.7% | [5] 14.6% | [6] 4%

C=CCOC(=O)C1CC(C)=CC(C)C1C (stereo unspecified)
inactive: [1] 23.5% | [2] 3.6% | [3] -13.7% | [4] -46.4% | [5] -12.1% | [6] 5.2%
